Measurements from the supplement of paper PMC11732987, “Enantioselective OTUD7B fragment discovery through chemoproteomics screening and high-throughput optimisation” (Communications Chemistry, 2025).

Key:
Assay in all cases: log2 ratio of Biotin-Ahx-Ub-VS probe labelling (fragment/DMSO); higher = less target engagement (more negative = stronger competition), active = hit call of the paper (q ≤ 0.05, log2 ratio ≤ -1)
Settings in all cases: compound concentration: 200 uM; treatment time: 3 h
[1] = biological target: USP34 (UniProt Q70CQ2)
Summary of the method: (§1)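 Labelling with Biotin-Ahx-Ub-VS (0.5 µM final, 1 h) followed a 3 h triplicate treatment of HEK293T lysate (495 µg per sample, Tris/CHAPS/IGEPAL buffer with protease inhibitors) with fragment at 200 µM or vehicle. Labelled DUBs were NeutrAvidin-enriched, digested with LysC and trypsin, and run by diaPASEF LC-MS/MS. The values, average log2 fragment/vehicle ratios by unpaired t-test, come from global-median-normalised Spectronaut label-free quantities. Proteins with ≥2 unique peptides were used.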

[2] = biological target: T1, USP36 (UniProt Q9P275)
T1 sequence (whole entry): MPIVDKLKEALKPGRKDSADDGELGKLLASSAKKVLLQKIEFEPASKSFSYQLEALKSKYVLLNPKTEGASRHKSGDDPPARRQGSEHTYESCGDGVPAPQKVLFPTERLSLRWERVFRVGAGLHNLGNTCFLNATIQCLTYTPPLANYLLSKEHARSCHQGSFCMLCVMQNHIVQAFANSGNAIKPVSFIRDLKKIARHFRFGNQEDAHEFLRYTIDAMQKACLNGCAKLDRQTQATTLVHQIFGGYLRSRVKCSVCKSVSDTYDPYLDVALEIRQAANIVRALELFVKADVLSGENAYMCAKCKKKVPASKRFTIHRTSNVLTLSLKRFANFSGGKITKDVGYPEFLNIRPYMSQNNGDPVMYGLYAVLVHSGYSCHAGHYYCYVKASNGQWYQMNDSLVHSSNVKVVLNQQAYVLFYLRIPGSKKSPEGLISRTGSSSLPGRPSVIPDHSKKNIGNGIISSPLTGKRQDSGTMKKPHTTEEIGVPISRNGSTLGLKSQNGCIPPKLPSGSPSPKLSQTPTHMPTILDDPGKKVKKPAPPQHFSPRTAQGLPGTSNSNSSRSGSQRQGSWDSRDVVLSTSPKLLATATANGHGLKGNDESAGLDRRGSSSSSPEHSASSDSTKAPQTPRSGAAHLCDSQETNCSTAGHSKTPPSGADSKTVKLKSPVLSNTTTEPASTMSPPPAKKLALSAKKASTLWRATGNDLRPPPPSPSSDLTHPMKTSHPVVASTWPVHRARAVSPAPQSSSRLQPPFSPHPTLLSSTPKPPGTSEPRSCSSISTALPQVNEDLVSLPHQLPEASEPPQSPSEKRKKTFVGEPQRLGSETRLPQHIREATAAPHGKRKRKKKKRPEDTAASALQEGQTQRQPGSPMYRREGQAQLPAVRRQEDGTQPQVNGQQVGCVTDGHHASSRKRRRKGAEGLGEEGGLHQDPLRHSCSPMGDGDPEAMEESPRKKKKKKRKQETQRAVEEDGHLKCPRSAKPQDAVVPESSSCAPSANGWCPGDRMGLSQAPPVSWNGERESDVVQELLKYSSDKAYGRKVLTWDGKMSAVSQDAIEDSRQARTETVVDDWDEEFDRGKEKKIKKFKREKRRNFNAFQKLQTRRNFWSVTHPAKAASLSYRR
Summary of the method: as §1

[3] = biological target: T2, USP38 (UniProt Q8NB14)
T2 sequence (whole entry): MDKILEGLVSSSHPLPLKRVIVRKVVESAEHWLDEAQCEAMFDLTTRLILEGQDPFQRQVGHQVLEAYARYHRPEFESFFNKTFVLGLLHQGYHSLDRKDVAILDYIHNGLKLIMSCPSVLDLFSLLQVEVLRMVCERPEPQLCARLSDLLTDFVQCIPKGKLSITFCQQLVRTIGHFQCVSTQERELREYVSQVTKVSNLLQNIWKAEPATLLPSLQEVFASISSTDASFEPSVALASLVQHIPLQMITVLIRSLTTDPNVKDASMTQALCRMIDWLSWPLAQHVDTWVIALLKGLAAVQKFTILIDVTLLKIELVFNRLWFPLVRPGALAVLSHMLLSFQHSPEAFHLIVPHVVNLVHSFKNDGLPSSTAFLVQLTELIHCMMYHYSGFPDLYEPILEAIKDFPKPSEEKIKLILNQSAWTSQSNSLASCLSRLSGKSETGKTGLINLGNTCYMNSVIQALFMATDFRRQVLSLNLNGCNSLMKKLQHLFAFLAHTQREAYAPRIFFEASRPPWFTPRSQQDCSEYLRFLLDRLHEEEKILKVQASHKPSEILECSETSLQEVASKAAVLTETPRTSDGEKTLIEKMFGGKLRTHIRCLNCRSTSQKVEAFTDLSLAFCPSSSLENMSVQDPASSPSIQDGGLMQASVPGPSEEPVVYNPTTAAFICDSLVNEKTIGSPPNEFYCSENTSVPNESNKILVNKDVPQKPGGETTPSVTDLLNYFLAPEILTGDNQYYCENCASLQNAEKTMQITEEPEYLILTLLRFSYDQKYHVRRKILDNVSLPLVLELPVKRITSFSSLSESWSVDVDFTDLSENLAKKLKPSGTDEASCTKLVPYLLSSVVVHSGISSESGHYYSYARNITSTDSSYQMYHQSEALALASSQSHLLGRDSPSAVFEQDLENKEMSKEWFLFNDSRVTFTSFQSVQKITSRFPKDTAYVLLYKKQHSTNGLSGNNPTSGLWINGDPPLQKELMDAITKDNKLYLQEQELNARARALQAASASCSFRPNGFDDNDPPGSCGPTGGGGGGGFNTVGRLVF
Summary of the method: as §1

[4] = biological target: T3, USP39 (UniProt Q53GS9)
T3 sequence (whole entry): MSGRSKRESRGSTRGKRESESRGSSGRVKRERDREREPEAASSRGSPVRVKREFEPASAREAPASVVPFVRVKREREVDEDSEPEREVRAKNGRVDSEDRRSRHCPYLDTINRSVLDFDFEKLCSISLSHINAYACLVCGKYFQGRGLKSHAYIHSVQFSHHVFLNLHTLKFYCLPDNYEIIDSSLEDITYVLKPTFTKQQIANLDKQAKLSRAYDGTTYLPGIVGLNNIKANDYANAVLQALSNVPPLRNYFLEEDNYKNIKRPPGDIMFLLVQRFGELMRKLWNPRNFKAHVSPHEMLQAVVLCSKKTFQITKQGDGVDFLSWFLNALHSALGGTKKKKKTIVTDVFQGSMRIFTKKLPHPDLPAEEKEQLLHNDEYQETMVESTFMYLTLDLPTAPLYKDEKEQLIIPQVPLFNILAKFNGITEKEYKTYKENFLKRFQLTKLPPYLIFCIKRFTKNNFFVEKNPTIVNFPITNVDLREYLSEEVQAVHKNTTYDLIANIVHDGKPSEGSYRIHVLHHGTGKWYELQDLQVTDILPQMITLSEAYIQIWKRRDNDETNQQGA
Summary of the method: as §1

[5] = biological target: T4, USP4 (UniProt Q13107)
T4 sequence (whole entry): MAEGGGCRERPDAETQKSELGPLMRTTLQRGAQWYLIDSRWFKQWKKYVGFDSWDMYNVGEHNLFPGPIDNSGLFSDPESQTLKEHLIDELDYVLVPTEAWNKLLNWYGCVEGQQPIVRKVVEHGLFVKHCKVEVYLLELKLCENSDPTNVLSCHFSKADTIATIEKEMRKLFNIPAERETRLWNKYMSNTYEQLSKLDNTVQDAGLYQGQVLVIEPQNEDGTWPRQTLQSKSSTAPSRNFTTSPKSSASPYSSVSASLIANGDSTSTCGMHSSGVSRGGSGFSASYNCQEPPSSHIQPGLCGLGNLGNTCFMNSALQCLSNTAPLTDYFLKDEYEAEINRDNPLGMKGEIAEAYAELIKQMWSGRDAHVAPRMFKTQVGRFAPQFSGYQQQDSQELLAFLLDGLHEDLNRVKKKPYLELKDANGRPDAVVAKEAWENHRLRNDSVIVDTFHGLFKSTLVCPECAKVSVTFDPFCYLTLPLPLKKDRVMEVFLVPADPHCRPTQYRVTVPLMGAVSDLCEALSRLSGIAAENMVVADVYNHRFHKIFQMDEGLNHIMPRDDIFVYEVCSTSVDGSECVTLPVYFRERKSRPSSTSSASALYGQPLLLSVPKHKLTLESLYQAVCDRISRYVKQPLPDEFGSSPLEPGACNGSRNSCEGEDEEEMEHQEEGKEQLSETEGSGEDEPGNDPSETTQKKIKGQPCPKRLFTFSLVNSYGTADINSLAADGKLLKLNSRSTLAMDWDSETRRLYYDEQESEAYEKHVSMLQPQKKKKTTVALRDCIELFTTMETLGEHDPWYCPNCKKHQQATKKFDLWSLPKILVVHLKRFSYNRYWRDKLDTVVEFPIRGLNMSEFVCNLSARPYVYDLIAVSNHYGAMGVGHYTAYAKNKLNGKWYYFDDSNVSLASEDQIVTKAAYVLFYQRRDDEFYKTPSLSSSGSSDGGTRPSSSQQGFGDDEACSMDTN
Summary of the method: as §1

Measured: log2 ratio of Biotin-Ahx-Ub-VS probe labelling

USP34, sequence (Q70CQ2 whole entry, the tested form may be a part): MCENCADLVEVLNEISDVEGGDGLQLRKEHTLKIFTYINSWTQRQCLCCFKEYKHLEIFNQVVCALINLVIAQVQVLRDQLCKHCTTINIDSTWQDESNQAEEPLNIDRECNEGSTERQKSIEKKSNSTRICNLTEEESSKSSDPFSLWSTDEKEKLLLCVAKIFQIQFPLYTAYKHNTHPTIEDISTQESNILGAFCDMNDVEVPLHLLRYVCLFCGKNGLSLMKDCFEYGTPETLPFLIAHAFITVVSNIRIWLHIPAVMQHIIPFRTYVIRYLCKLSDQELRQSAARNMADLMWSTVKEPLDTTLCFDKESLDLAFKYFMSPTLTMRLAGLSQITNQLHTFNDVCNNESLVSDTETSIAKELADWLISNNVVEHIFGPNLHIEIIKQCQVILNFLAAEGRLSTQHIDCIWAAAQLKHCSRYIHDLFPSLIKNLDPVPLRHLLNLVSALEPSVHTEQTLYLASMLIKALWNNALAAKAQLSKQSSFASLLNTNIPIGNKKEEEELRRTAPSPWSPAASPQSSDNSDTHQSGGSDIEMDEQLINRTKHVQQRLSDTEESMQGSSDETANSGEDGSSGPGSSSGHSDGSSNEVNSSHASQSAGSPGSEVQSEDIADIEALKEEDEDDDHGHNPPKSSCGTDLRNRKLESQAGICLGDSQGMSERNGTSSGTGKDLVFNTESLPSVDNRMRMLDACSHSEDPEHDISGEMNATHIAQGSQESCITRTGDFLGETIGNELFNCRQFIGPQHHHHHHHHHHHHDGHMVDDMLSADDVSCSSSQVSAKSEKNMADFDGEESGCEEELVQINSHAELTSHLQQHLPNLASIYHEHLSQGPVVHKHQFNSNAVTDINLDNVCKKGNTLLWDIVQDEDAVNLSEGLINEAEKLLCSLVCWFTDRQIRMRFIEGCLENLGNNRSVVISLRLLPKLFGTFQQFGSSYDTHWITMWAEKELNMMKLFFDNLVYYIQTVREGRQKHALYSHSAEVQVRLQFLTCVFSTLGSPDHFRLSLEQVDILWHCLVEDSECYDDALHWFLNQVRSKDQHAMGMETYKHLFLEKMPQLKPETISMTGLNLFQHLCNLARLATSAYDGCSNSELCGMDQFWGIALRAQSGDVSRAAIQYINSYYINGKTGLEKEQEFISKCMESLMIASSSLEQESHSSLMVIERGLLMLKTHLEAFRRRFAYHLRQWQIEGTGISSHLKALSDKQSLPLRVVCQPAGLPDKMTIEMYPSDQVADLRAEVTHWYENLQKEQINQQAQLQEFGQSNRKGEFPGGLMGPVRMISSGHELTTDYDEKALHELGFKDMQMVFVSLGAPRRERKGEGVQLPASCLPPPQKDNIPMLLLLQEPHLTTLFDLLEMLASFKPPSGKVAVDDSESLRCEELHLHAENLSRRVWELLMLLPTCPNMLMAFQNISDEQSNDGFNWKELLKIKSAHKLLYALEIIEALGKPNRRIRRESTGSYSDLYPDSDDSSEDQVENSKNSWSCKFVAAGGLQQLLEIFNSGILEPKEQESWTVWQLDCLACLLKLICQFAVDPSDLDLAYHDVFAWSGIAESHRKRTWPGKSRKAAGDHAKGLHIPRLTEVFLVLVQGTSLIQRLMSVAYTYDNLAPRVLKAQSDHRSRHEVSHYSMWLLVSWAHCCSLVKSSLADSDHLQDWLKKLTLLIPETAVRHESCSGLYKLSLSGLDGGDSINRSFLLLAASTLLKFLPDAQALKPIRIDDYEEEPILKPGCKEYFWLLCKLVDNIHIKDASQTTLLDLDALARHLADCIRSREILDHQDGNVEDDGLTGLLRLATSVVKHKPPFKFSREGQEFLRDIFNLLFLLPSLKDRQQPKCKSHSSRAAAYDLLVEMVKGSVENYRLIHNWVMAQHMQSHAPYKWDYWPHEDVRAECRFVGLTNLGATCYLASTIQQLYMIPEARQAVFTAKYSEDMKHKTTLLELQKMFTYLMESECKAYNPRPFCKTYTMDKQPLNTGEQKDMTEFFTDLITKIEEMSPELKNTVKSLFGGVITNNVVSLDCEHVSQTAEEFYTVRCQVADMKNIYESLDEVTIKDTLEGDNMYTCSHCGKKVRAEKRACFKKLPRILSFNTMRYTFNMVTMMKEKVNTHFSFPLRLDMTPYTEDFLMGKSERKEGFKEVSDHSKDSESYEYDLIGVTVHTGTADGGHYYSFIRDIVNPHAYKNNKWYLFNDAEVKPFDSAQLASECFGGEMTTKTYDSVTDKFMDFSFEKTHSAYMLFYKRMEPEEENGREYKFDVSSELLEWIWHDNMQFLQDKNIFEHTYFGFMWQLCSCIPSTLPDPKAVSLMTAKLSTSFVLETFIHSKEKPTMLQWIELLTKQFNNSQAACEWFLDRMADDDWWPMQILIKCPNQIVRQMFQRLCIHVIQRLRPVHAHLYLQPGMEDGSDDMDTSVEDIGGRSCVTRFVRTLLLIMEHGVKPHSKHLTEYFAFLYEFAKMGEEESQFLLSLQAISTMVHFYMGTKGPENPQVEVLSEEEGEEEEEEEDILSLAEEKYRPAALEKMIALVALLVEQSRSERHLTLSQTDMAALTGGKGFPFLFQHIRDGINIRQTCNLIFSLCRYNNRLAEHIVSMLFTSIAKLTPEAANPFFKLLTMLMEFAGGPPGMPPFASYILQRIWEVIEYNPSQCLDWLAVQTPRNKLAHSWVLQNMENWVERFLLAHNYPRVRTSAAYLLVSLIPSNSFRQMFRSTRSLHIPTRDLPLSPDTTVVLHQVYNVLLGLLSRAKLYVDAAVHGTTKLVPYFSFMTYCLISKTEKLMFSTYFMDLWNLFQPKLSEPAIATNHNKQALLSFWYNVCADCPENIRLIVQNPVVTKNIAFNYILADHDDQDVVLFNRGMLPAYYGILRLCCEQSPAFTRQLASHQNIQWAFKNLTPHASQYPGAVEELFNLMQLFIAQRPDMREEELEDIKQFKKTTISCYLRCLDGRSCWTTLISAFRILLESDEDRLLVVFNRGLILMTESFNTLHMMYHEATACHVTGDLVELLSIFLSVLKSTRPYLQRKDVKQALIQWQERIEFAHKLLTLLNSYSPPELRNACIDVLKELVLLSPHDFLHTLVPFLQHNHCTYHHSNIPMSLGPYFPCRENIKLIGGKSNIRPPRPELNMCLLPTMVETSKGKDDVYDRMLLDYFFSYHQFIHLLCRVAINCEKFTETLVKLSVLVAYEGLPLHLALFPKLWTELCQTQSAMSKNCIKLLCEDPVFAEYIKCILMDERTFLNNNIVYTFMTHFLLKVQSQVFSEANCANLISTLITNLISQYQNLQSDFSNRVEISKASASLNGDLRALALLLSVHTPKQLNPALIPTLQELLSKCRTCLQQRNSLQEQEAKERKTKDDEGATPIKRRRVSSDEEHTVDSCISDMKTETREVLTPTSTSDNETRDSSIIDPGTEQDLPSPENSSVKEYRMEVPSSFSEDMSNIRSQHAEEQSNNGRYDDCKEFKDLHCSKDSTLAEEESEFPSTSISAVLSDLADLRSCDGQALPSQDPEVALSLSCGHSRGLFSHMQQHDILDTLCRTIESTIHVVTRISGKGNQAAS

CS(=O)(=O)c1ccc(NC(=O)CCl)cc1
inactive: [1] 0.0382 | [2] 0.166 | [3] 0.0532 | [4] -0.186 | [5] -0.0813
